For twelve sequences, sensor-assay potency score (higher = more potent) results are on record in the OligoGym collection.
Note: reference of the scale not given here.

This experiment deals with LRRC14. The experiment is described as follows: pooled miR-30 sensor sort-seq; sequence = guide strand. The note with it: shRNA.
Consider TAGCAGTCCACAGGGAAGGGGT, for which the sensor-assay potency score (higher = more potent) is -0.698.
The value for TAGCGGAAGTTGTCCTCGCCAT was -0.494.
With ATGCACATAGTGGAGCCGCAGG the figure was -1.72; with TACCACTGTCTTCTTGTCCATG, -0.472.
Consider TTGAAGCGCAGGTCCACGCGGC, for which the sensor-assay potency score (higher = more potent) was -0.0617.
The value for TGGCACTGCAGCACCTGCCGTG was -0.778; that for TTCCACACCATCATCCAAGAGG was -1.09; that for TCACGCAGACAGGTGAAGCGGC was -0.746.
The sequence TTGAGGTGGGCAGCATGTGGGC had a sensor-assay potency score (higher = more potent) of -1.24.
The value for TTGTCCATGAAGGCCACCTTGA was -1.21; that for TTGTCCTCGCCATCCACGGAGG was -1.48; that for TACGGCAGCAGTACAGTCCCAC was -0.572.
